# Measured values from the supplement of paper PMC7156485.
# Key:
# Conditions in all cases: concentration: 10 µM; 24 h
# [1] = test system: HCC1569; assay: cell number relative to DMSO (% of DMSO); higher = more cells (less growth inhibition / toxicity)
# How it was run: (§1)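 Using 384-well plates with 800 cells per well in RPMI plus 10% FBS, HCC1569 and TDF cells were exposed to compounds at 10 µM, in triplicate, for 24 h at 37 °C. Imaging of six fields per well at ×10 followed H1.0 and DAPI staining. The reported quantity, H1.0 nuclear intensity or cell number, is a median of replicates given as percent of the plate control, and HCC1569 values were smoothed for positional effects.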
# [2] = test system: TDF; assay: as above
# How it was run: as §1
# [3] = test system: TDF; assay: H1.0 immunofluorescence intensity relative to DMSO (% of DMSO); higher = stronger H1.0 induction, active = 120 or more
# How it was run: as §1
# [4] = test system: HCC1569; assay: H1.0 immunofluorescence intensity relative to DMSO (% of DMSO); higher = stronger H1.0 induction, active = 140 or more
# How it was run: as §1
# 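Wherever H1.0 immunofluorescence intensity relative to DMSO is given: TDF is a line of transformed human dermal fibroblasts of mesenchymal origin.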
# 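Wherever cell number relative to DMSO is given: TDF denotes transformed human dermal fibroblasts of mesenchymal origin.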
Compound,cell number [1],cell number [2],H1.0 immunofluorescence intensity [3],H1.0 immunofluorescence intensity [4]
O=P(O)(O)C(O)(Cn1ccnc1)P(=O)(O)O [Zoledronic acid],99,89,94 (inactive),100 (inactive)
CCCCn1c(=O)c2c(ncn2CC(C)=O)n(CCCC)c1=O [Denbufylline],103,112,87.3 (inactive),106 (inactive)
"CCCCCC(O)C=CC1C(O)CC(O)C1CC=CCCCC(=O)O (stereo not given) [9a,11b Prostaglandin F2]",106,99.4,94.2 (inactive),101 (inactive)
OC1CCN2Cc3ccccc3N=C12 (stereo not given) [Vasicine],102,105,98.7 (inactive),89.7 (inactive)
CC(C)N=c1cc2n(-c3ccc(Cl)cc3)c3ccccc3nc-2cc1Nc1ccc(Cl)cc1,89.6,72.2,109 (inactive),118 (inactive)
